# Assay results published in PubChem BioAssay.
# The source made the active and inactive calls.
# Assays:
# [1] = tested on: Plasmodium falciparum Sir2 (PF13_0152, Sir2A); test: Plasmodium falciparum Sir2A binding compounds – biochemical, small-molecule microarray, 635 nm fluorescence, primary screen (AID 1098); settings: fluorescence 635 nm, higher = more signal;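 note: score merges spot fluorescence intensity with its signal-to-noise ratio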
# [2] = probe aDKK1 binding to arrayed compounds – biochemical, biotinylated probe, 635/667 nm fluorescence, primary screen (AID 1099); settings: small-molecule microarray, higher = more signal;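 note: score merges 667nm spot fluorescence with signal to noise across triplicate slides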
# [3] = probe aCHRDL2 binding to arrayed compounds – biochemical, biotinylated probe, 635/667 nm fluorescence, primary screen (AID 1100); settings: small-molecule microarray, higher = more signal
# [4] = change in splice reporter luminescence, either direction, cell-based, HEK293, spliceosome inhibition project, primary screen (AID 1101); settings: HEK293 splicing luciferase reporter, 24 h, higher = more signal, called active from +8 up or from −8 down;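 note: HEK293 cells carrying a splicing-competent luciferase reporter gene; test concentration not given here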
# [5] = biological target: Fibroblast growth factor 10 (Homo sapiens) (UniProt O15520); test: compounds binding fibroblast growth factor 10 – biochemical, small-molecule microarray, 635 nm fluorescence, primary screen (AID 1102); settings: FGF10 binding, fluorescence 635 nm, higher = more signal
# Chain of Fibroblast growth factor 10 (Homo sapiens) (O15520 whole entry, looked up): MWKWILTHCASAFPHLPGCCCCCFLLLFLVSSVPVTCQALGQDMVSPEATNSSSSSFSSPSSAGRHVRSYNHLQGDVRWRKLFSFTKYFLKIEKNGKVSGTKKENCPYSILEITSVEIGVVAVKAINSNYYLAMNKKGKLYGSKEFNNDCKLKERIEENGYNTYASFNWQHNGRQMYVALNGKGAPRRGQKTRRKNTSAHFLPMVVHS
# [6] = tested on: glycogen synthase kinase-3 (GSK3A per assay name; protocol says GSK3B); test: compounds binding glycogen synthase kinase-3 – biochemical, small-molecule microarray, 635 nm fluorescence, GSK3A, primary screen (AID 1103); settings: fluorescence 635 nm, higher = more signal; note: the record names both GSK3A and GSK3B
# [7] = biological target: Epidermal growth factor receptor (Homo sapiens) (UniProt P00533); test: compounds binding epidermal growth factor receptor – biochemical, small-molecule microarray, 635 nm fluorescence, primary screen (AID 1104); settings: EGFR binding, higher = more signal;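 note: score merges 667 nm emission intensity with spot signal to noise over triplicate slides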
# Chain of Epidermal growth factor receptor (Homo sapiens) (P00533 whole entry, looked up): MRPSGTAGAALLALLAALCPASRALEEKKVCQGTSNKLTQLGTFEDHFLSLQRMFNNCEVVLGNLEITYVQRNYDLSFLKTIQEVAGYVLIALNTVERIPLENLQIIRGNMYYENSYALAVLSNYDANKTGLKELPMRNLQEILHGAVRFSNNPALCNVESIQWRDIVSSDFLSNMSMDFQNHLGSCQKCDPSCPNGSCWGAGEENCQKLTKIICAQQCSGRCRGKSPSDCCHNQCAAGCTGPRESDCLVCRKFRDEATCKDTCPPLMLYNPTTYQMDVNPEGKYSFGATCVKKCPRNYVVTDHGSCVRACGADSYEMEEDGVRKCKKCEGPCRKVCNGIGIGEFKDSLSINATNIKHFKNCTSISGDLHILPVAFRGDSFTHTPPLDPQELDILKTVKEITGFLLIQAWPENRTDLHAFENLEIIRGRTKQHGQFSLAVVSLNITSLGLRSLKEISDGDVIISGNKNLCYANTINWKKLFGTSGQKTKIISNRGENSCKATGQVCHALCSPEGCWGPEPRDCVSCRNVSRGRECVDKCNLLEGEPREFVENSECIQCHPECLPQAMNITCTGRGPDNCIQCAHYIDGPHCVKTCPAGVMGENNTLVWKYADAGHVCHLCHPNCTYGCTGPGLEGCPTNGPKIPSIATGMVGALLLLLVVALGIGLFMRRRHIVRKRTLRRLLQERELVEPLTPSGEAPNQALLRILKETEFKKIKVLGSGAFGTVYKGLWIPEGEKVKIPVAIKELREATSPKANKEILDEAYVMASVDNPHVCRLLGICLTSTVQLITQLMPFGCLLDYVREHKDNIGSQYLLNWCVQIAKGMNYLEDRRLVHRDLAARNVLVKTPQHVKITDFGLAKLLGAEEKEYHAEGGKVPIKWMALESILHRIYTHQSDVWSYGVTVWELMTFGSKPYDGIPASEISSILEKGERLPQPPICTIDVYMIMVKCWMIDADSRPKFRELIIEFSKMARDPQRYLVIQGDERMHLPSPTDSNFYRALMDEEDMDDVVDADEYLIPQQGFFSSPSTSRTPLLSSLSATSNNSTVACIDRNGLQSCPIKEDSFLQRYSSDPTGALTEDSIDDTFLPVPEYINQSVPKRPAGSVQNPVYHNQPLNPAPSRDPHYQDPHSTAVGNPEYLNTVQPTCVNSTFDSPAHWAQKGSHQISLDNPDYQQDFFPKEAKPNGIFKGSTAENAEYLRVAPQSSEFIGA
# [8] = biological target: Follistatin-related protein 3 (Homo sapiens) (UniProt O95633); test: compounds binding follistatin-related protein 3 – biochemical, small-molecule microarray, 635 nm fluorescence, primary screen (AID 1105); settings: FSTL3 binding, higher = more signal;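 note: score merges emission near 667 nm and signal to noise per printed spot across three slides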
# Chain of Follistatin-related protein 3 (Homo sapiens) (O95633 whole entry, looked up): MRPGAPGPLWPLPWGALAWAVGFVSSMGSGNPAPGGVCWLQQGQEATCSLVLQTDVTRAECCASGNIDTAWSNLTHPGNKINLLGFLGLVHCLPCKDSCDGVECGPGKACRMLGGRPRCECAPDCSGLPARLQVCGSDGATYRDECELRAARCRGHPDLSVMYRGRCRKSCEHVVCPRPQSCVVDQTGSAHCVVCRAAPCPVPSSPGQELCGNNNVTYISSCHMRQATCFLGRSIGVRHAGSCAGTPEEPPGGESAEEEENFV
# [9] = biological target: Dickkopf-related protein 1 (Homo sapiens) (UniProt O94907); test: small molecules binding DKK1 protein – biochemical, small-molecule microarray, 635 nm fluorescence scan, primary screen (AID 1106); settings: higher = more signal;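 note: score merges emission near 667 nm with signal to noise over three replicate slides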
# Chain of Dickkopf-related protein 1 (Homo sapiens) (O94907 whole entry, looked up): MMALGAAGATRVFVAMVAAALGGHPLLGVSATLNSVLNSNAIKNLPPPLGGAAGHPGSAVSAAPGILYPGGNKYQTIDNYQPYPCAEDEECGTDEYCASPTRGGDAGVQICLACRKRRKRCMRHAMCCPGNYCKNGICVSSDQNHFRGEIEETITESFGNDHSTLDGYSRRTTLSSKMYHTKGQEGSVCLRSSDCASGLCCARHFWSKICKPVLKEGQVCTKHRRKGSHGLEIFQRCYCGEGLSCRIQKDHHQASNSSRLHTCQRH
# [10] = tested on: Inhibin beta A chain (activin A); test: small molecules binding activin A – biochemical, small-molecule microarray, 635 nm fluorescence scan, primary screen (AID 1107); settings: INHBA, higher = more signal;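 note: mouse activin A protein probed at 4.33 µg/mL on printed slides; score merges bound-protein fluorescence near 667 nm with spot signal-to-noise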
# [11] = tested on: Human papillomavirus type 1a protein E7 (residues 44-93); test: small molecules binding HPV E7 44-93 – biochemical, small-molecule microarray, residues 44-93, 635 nm fluorescence, primary screen (AID 1108); settings: fluorescence 635 nm, higher = more signal;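 note: E7 fragment applied at 1 µg/mL in TBST for 1 h at 4 C; score combines spot fluorescence with its signal to noise ratio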
# [12] = hepatitis C replication reporter changes, two-sided – Huh7 cells, luciferase reporter, HCV replication inhibitor project, primary screen (AID 1109); settings: Huh7 HCV replicon luciferase reporter, 48 h; higher = more signal;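 note: huh7 hepatoma cells harbouring a luciferase neomycin HCV replicon reporter; luciferase luminescence as measure of HCV replicon replication; test concentration not given here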
# [13] = biological target: Left-right determination factor 2 (Homo sapiens) (UniProt O00292); test: small molecules binding LEFTY2 protein – biochemical, small-molecule microarray, 635 nm fluorescence scan, primary screen (AID 1110); settings: higher = more signal
# Chain of Left-right determination factor 2 (Homo sapiens) (O00292 whole entry, looked up): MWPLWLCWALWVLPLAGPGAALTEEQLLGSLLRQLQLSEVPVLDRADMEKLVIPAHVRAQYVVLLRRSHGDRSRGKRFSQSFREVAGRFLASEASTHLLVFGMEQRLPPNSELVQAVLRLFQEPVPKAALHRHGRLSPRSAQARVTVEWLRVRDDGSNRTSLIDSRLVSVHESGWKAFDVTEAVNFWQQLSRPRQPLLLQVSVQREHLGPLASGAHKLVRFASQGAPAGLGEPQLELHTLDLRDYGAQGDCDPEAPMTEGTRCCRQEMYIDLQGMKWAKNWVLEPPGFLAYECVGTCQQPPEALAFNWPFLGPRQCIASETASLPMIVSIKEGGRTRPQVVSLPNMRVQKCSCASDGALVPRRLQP
# [14] = biological target: Calmodulin-1 (Homo sapiens) (UniProt P0DP23); test: small molecules binding calmodulin-1 with EGTA – biochemical, small-molecule microarray, Cy5-labelled CALM1, profiling panel (AID 1111); settings: Cy5-CALM1 binding fluorescence, higher = more signal;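 note: labelled calmodulin applied in Tris saline Tween buffer holding calcium plus EGTA and DTT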
# [15] = biological target: Calmodulin-1 (Homo sapiens) (UniProt P0DP23); test: small molecules binding Ca-loaded calmodulin-1 – biochemical, small-molecule microarray, Cy5-labelled CALM1, plus calcium, artefact control for SMM control-protein annotation, profiling panel (AID 1112); settings: Cy5-CALM1 binding fluorescence, higher = more signal;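 note: score merges spot fluorescence with signal to noise from triplicate slides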
# [16] = probe aWnt5a binding to arrayed compounds – biochemical, biotinylated probe, 635/667 nm fluorescence, primary screen (AID 1113); settings: small-molecule microarray, higher = more signal;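 note: score merges 667 nm fluorescence intensity with signal-to-noise per printed feature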
# [17] = probe aShh binding to arrayed compounds – biochemical, biotinylated probe, 635/667 nm fluorescence, primary screen (AID 1114); settings: small-molecule microarray, higher = more signal;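 note: probe is biotin-labelled aShh protein from a stem cell growth factor screen; measures binding of labelled protein to compounds printed on the slide; score merges feature fluorescence at 667 nm with signal-to-noise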
# [18] = probe aNog binding to arrayed compounds – biochemical, biotinylated probe, 635/667 nm fluorescence, primary screen (AID 1115); settings: small-molecule microarray, higher = more signal;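 note: probe is biotinylated aNog protein used at 0.15 µg/mL for 1 h at 4 C; z-score combines 667 nm fluorescence of each spot with its signal to noise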
# [19] = biological target: Torsin-1A-interacting protein 1 (Homo sapiens) (UniProt Q5JTV8); test: compound microarray binding of lysate hLAP1 – cell lysate, small-molecule microarray, COS7 lysate, 635/667 nm fluorescence, primary screen (AID 1116); settings: 635 nm fluorescence, higher = more signal
# Chain of Torsin-1A-interacting protein 1 (Homo sapiens) (Q5JTV8 whole entry, looked up): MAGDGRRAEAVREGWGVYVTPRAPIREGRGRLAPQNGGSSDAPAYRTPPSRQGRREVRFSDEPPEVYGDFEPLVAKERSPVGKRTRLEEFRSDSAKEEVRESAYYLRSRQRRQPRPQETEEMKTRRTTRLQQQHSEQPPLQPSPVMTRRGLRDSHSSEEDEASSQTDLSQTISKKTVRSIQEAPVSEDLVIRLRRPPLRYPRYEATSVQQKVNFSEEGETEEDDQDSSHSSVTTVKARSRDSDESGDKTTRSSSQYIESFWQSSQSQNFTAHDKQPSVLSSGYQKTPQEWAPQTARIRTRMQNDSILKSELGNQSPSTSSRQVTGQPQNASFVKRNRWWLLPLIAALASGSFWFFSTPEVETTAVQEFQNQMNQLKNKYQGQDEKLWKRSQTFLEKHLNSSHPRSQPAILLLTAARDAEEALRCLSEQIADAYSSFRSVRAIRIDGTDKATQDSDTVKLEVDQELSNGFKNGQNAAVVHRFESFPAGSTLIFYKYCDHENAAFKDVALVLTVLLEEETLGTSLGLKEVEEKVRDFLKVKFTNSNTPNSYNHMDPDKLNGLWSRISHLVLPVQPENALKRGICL
# [20] = biological target: Alpha-bungarotoxin (Bungarus multicinctus) (UniProt P60615); test: compounds binding labelled alpha-BTX control protein – biochemical, small-molecule microarray, Alexa647 label, 635/667 nm fluorescence, artefact control for SMM control protein annotation, profiling panel (AID 1117); settings: alpha-BTX-A647 binding fluorescence, higher = more signal
# Chain of Alpha-bungarotoxin (Bungarus multicinctus) (P60615 whole entry, looked up): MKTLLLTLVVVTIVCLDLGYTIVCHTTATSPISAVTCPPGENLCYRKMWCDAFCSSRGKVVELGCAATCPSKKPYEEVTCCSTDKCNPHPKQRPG
Structure (SMILES),composite z-score [1],composite z-score [2],composite z-score [3],z-score [4],composite z-score [5],composite z-score [6],composite z-score [7],composite z-score [8],composite z-score [9],composite z-score [10],composite z-score [11],z-score [12],composite z-score [13],composite z-score [14],composite z-score [15],composite z-score [16],composite z-score [17],composite z-score [18],composite z-score [19],composite z-score [20]
CCCC[C@H]1OB(O)C[C@H]2C1=C(COc1ccccc1)Cn1c(=O)n(-c3ccccc3)c(=O)n12,0.918,-0.149,-0.387,0.142 (inactive),0.926,0.61,0.283,1.01,0.203,0.54,1.03,-0.917,0.375,0.292,-0.0404,-0.186,-0.16,-0.555,0.654,-0.334
CC1C=C(CCCO)C=C(C(=O)OCCS(C)(=O)=O)C(C(=O)OCCS(C)(=O)=O)=CN1Cc1cccc(OC(F)(F)F)c1 (stereo not given),1.11,0.111,0.297,1.01 (inactive),0.243,0.621,-0.235,0.113,-0.385,0.829,1.11,-1.82,-0.152,1.7,1.09,0.027,0.481,1.27,2.99,0.761
COCCOC(=O)N1C(=O)[C@@]2(c3cc(C#Cc4ccc(OC)cc4)ccc31)[C@H](C(=O)N1CCc3cc(OC)c(OC)cc3C1)[C@H]1C(=O)O[C@H](c3ccccc3)[C@H](c3ccccc3)N1[C@@H]2c1ccc(OCCO)cc1,-0.352,0.218,-0.0585,-0.32 (inactive),0.705,1.03,0.595,0.997,0.588,0.115,0.577,-0.195,0.516,1.24,0.897,-0.0482,-0.138,0.0637,0.247,1.41
COCCCNC(=O)[C@]1(Cc2ccccc2CN=[N+]=[N-])N=C(c2ccc(OCCCO)cc2)O[C@@H]1c1ccccc1CN=[N+]=[N-],1.59,1.35,1.25,0.438 (inactive),0.944,1.19,0.119,0.07,-0.214,0.413,-0.113,-2.54,0.0705,1.85,0.945,0.19,0.417,1.92,2.09,1.3
O=C1OCC=C[C@H]2OC34C=CCN(CCN5CCOCC5)C(=O)[C@H]3N(CCCCCO)C(=O)[C@@H]4[C@@H]12 (stereo not given in full),1.35,-0.284,-0.227,0.636 (inactive),-0.736,-0.0692,-0.411,-0.412,-0.24,0.77,-1.19,0.557,-0.258,-0.234,-0.953,-0.178,-0.223,-0.278,-0.607,0.396
COCCCNC(=O)[C@]1(CCS(=O)(=O)c2ccccc2)N=C(c2ccc(OCCCO)cc2)O[C@@H]1c1ccccc1,1.86,0.126,0.937,-0.594 (inactive),1.01,1.01,0.304,0.485,0.0266,0.455,1.11,-0.995,0.494,1.62,0.214,0.0179,-0.161,-0.315,1.8,1.5
COc1ccccc1CN1C(=O)c2ccccc2[C@@]2(Cc3ccccc3N(C3CC3)C2=O)[C@@H]1c1ccc(CO)cc1,0.76,-0.0899,0.322,0.312 (inactive),-0.671,-0.928,-0.724,-0.279,-0.535,0.52,-0.447,-0.344,-0.921,0.117,-0.164,-0.131,0.0062,-0.422,-0.455,0.134
C=CC[C@@]1(C(=O)NCC(O)CO)N=C(c2ccc(OCCCO)cc2)O[C@@H]1c1ccccc1 (stereo not given in full),1.46,1.24,1.34,-0.195 (inactive),1.47,0.0168,-0.829,-0.29,-0.135,0.505,1.21,0.235,-0.834,2.22,0.971,0.512,0.786,-0.419,3.73,2.59
COCC(=C=CC[C@@H](O)c1ccccc1OCCO)C[C@@H](O)COCc1ccccc1,0.72,0.724,0.167,-1.48 (inactive),1.21,0.732,-1.19,-0.268,-0.466,1.24,-0.0562,-0.868,-0.522,1.16,0.0936,0.0158,0.536,0.998,2.56,-0.18
CCN(CC)c1ccc(N2CC=CC34O[C@@H]5/C=C\CCCOC(=O)C5[C@H]3C(=O)N(CCCCCCO)[C@@H]4C2=O)cc1 (stereo not given in full),1.96,-0.202,0.733,-1.13 (inactive),-0.983,-0.521,-1.4,-0.76,-1.82,0.751,-0.117,0.444,-1.76,-1.18,-1.05,-0.139,0.147,-0.0439,1.26,-0.855
C[N+](C)(C)CCCC[C@@H]1NC(=O)[C@@H]2C[C@H](C(=O)O)[C@H](c3cccc(OCCO)c3)N2C1=O,1.53,-0.066,0.667,-0.11 (inactive),0.11,-0.144,-0.188,-0.492,0.503,0.146,0.17,-0.208,-0.8,-0.705,0.417,-0.276,-0.0681,-0.326,-0.0851,-1.03
